# Assay results from the supplement of paper PMC6555819.
# Tested on: VDR:RXRa (NR concentration 270 nM, RXRa partner concentration 90 nM)
# Assay: PBM binding z-score (relative to random genomic background probes); higher = stronger binding; sequences stand for … in GC…GCGATTGACAGCGTAGAATGAAGG
# Description: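 Protein-binding microarray (Agilent 4x180K custom design, double-stranded 60-nt probes: 5' GC cap, 34-nt variable region, 24-nt constant primer region; full probe sequence given). Purified or IVT nuclear receptor:RXRα heterodimers (3:1 NR:RXRα, mostly 270:90 nM) or homodimers were incubated for 1 h in PBS with 2% milk and no ligand, then detected with Alexa488 antibodies. Fluorescence from o1-orientation probes (~5 replicates averaged) was converted to z-scores against 500 random hg19 background probes. Variable regions are seed direct-repeat (DR0–DR5) sites, all their single-nucleotide variants and half-site ablations.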
row,Sequence,PBM binding z-score
1,TCTGCTAGGTCAGTTGCTCAGCTAACGAGCTGCC,-0.466
2,CAGCCTAGGTCAGGGCCAATATAGGAGGAACGTT,0.378
3,GCTAGTTGATCAGTAAAAGGTCACACACCGGTCG,3.87
4,CGTCAAAGTACAACTAAGGTAACGTAAAGCACGC,0.523
5,CCTACTGGGCCAAAAAGGTCATTGAGGCCGATAA,6.03
6,GCTATTAGTTGAAAGGGTAACCGAATGATTCTCG,0.289
7,TAGCCTAGGTCAGATCGGGCAAGTATACGCTATA,0.761
8,CCTATTAGTTTACCATAAGGGCAACCGAAGCTCG,0.484
9,CCTACTGGGCCAGGAAAGGTCATTGATTCAGTGA,3.53
10,CCTGCTAGGTCACGGTCAGCTAATCTACAGTATG,2.5
11,GGAACGAGGGCAAAATTGATAGCATCTGTCGACG,0.352
12,CCAGACAGGTGAAAGGTACCTCAGTCTGGTACGC,0.0967
13,CGAACTAGGACATTGACAGGACAGTGAATAGTAA,-0.192
14,TCTCGGAGGACACGAAGGGCAGAGCTTTCCAGAG,0.0136
15,TCATATAGGTAAATGCTAGGTAAAAGTCCGATCT,0.968
16,TGAATGAGGTTAAAGATCCGGGAACGTGGCGTCG,1.03
17,ATCTCTAGGTAAAAGTTCAGTCAATCCCGAGGAT,1.45
18,CGTCCAAGTTCAGAGAGGTCAGTGAATGCCGAGT,6.86
19,AGAACGAGCGCACGCTGAGTTGATAGCAGAGTAG,-0.801
20,GGAACGAGGGCAAGTTGATTGCAGAGTTTGATGG,0.675

row,Sequence,PBM binding z-score
1,AGAATGAGGTTATTAAGATCAGGGATTTGCGGTC,2.6
2,TCATATAGGTAAATGGTAGGTGAAAGTCCGATCT,1.16
3,GCAGACAGGTGAGACGCAGGTAACTCAGGGTGGC,-0.432
4,GCTAGTTGGTCAGTAAAAGGTCACATACCGGTCG,3.89
5,ATCGAAAGATCGACGAGGTGAGTATACACCGTTT,0.0445
6,GATAGAGGGTCAGCTAGAGGCCAGAGTATGGAAA,2.45
7,ACTATTAGTTGAGACAAGGGCAACCGATAGGTTG,0.191
8,CCGACTGGGGCAATGGTTACCATACTCAGTACGA,-0.604
9,AGAATGAGGTTATACGTAGATCAGGGGAGAAAGT,1.42
10,TAGCCTAGGTCATGCGGGGCAGTATAGTGTCGGC,4.22
11,GCGACTGGAGCAAAGCAGGTTACCATAAGGTTGG,-0.418
12,AGAATGATGTTATACGTAGATCAGGGAAGAAAGT,-0.209
13,CAGCCTAGGTCAGGGCCAGTCTAGGAGGAACGTT,0.0507
14,GCATATAGGTAATGCAAGGTGAAAGTCCGATTGT,0.358
15,AGAACGAGGGCAACGAGTTGATAGCACGGGTGGC,5.16
16,GATATAGGGTCAAGGCCAGAGTACGCGTATTGAT,4.5
17,CCTATTAGTTAACCATAAGGGCAACCGAAGCTCG,0.653
18,TTGCCAAGGTGAAGGTCGTTGATCCCTCTGTAGA,1.08
19,CCCATTAGTTGACCATAAGGGCAACCGAAGCTCG,0.855
20,CGAACTATGTCAGAACAGGACAGTGAAGGATGAT,-0.317
